Reference: PubChem BioAssay AID1626 (SRMLSC, 2009)
Out of some 220,000 compounds screened, about 2,000 (0.91%) were called active. About 2% were inconclusive and are not listed. These entries were drawn from the full list. Measured potencies and affinities stand elsewhere. Values without a mark were called inactive. Rule as the data show it: inconclusive = inhibition above about 80% without an active follow-up result; inactive = below that; test concentration not stated here.

Assay: M. tuberculosis H37Rv growth inhibitors, H37Rv strain (AID 1626);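 also: bacteria incubated seven days before Alamar blue readout; 0% = bacteria only wells and 100% = bacteria with antibiotic wells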
Settings: stronger effect = higher value, concentration not given here

SMILES | inhibition
CCCN(CC(=O)Nc1ccc(F)c(F)c1F)Cc1cc(=O)n2ccsc2n1 | -1.11%
O=C(NCc1ccco1)C12CC3CC(C1)CC(C(=O)NCc1ccco1)(C3)C2 | -5.09%
O=c1c2ccccc2nc(-c2ccccc2Cl)n1O | 2.24%
O=c1c2ccccc2nc(-c2cccc(Cl)c2)n1O | 66.9%
CC1CC(C)CN(c2ccc(C(=O)NCc3ccc4c(c3)OCO4)cc2[N+](=O)[O-])C1 (stereo not drawn) | 13.2%
Cc1ccccc1C(=O)Nc1ccc(C(=O)N/N=C/c2ccc(O)c(Br)c2)cc1 | 6.55%
CCOC(=O)N1CCC(NC(=O)C2CCCN(C(=O)c3cc4sccc4n3C)C2)CC1 (stereo not drawn) | -2.27%
O=C(NCCN1CCN(c2ccccc2)CC1)c1cccn2c(=O)c3ccccc3nc12 | 5.61%
COc1ccc(CCNc2cc(C)nc3c(-c4ccccc4)cnn23)cc1OC | 1.98%
COCCNc1cc(C)nc2c(-c3ccccc3OC)c(C)nn12 | -2.69%
Cc1cc(NCCC(C)C)n2nc(C)c(-c3ccccc3)c2n1 | 11.3%
Cc1cc(Cl)n2nc(C)c(-c3ccc(Cl)cc3)c2n1 | 0.72%
CCOC(=O)c1ccc(NC(=O)C2CCN(C(=O)c3ccc(OC)c(OC)c3)CC2)cc1 | -6.93%
O=C(NC1=NCCCCC1)c1cccc2ccccc12 | -1.94%
COc1cccc(CNCCSc2nnnn2C)c1 | 6.16%
CCNC(=O)N1CCCC(C(=O)c2ccc3cc(OC)ccc3c2)C1 (stereo not drawn) | -5.17%
COC(=O)c1ccc(CSc2nnc3c(Cl)cc(Cl)cn23)o1 | -5.19%
CCc1ccc(NC(=O)N(Cc2ccco2)C(C)c2cccs2)cc1 (stereo not drawn) | 0.17%
CCN(CCCNC(=O)C1CCC(=O)N1C1CCCC1)c1cccc(C)c1 (stereo not drawn) | 0.34%
COc1ccc(OC(=O)c2c(C)nn(-c3ccccc3)c2C)cc1 | -12.3%
Cc1c(C(=O)Oc2cccc3ccccc23)cnn1-c1ccccc1 | 27.3%
NC(=O)CSc1nnnn1-c1ccc(OC(F)(F)F)cc1 | -7.21%
CCC1=CCN(CCc2c(C)[nH]c3ccccc23)CC1 | -0.79%
NNC(=S)Nc1c(Br)cc(F)cc1Br | -5.67%
Clc1ccc2nc(-c3ccc4c(c3)OCO4)cn2c1 | 4.92%
COc1cccc(C2=NC(C)(C)NC(c3ccccc3O)C2)c1 (stereo not drawn) | 4.8%
CCC1(C)N=C(c2ccc3c(c2)OCO3)CC(c2ccccc2O)N1 (stereo not drawn) | 14.6%
CCOc1ccccc1C1N=C(c2ccc(OC)cc2)CC(c2ccccc2O)N1 (stereo not drawn) | 7.98%
